Counter-ions that a name gives are not always drawn.
Assays:
Assay in all cases: Euclidean distance of Cell Painting phenotypic profile (signed KS, 77 features) to DMSO centroid (dimensionless distance); 5 or 10 uM (library dependent); higher = stronger phenotypic change vs DMSO (phenoactivity)
Details in all cases: 48 h
[1] = tested on: 786-O
Outline: (§1)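 Phenoactivity is defined as the Euclidean distance from a compound profile to the median vehicle profile. Each profile comprised 77 Harmony features, scored as signed Kolmogorov-Smirnov statistics versus same-plate vehicle wells, then plate-position corrected, correlation-weighted and replicate-averaged at the top dose. Five cancer lines and one healthy fibroblast line were exposed to library compounds for 48 h at 10 or 5 uM (0.1% DMSO final).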

[2] = tested on: A549
Outline: as §1

[3] = tested on: FB
Outline: as §1

[4] = tested on: HEPG2
Outline: as §1

[5] = tested on: OVCAR4
Outline: as §1

SMILES | Euclidean distance [1] | Euclidean distance [2] | Euclidean distance [3] | Euclidean distance [4] | Euclidean distance [5]
CC(C)(C)NC[C@H](O)COc1nsnc1N1CCOCC1 [Timolol Maleate] | 1.22 | 0.771 | 0.609 | 0.591 | 1.76
CCN1CCCC1CNC(=O)c1cc(S(N)(=O)=O)ccc1OC (stereo not given) [Sulpiride] | 0.713 | 1.29 | 0.953 | 1.17 | 0.676
CSc1ccc(OCc2ncc([N+](=O)[O-])n2C)cc1 [Fexinidazole] | 1.24 | 1.03 | 0.976 | 0.857 | 1.16
CC1(C)S[C@@H]2[C@H](NC(=O)C(C(=O)O)c3ccccc3)C(=O)N2[C@H]1C(=O)O (stereo not given in full) [Carbenicillin disodium] | 1.39 | 1.07 | 0.969 | 0.836 | 1.76
CCCNC(=O)NS(=O)(=O)c1ccc(Cl)cc1 [Chlorpropamide] | 1.01 | 0.601 | 0.968 | 0.632 | 1.99
CN(C)CCOC(c1ccccc1)c1ccccc1 [Diphenhydramine HCl] | 0.916 | 0.411 | 0.777 | 0.793 | 0.518
CC(=O)[C@@]1(O)CC[C@H]2[C@@H]3CCC4=CC(=O)CCC4=C3[C@@H](c3ccc(N(C)C)cc3)C[C@@]21C [Ulipristal] | 0.949 | 1.22 | 1.05 | 1.13 | 0.761
Cc1nnc(SCC2=C(C(=O)O)N3C(=O)[C@@H](NC(=O)Cn4cnnn4)[C@H]3SC2)s1 [Cefazolin] | 1.28 | 0.455 | 1.6 | 0.891 | 1.58
Nc1ccc(S(=O)(=O)Nc2nccs2)cc1 [Sulfathiazole] | 0.815 | 0.811 | 0.62 | 0.824 | 0.818
COCCCOc1cc(C[C@@H](C[C@H](N)[C@@H](O)C[C@H](C(=O)NCC(C)(C)C(N)=O)C(C)C)C(C)C)ccc1OC [Aliskiren Hemifumarate] | 0.778 | 0.371 | 0.622 | 0.506 | 0.752
Cc1oncc1C(=O)Nc1ccc(C(F)(F)F)cc1 [Leflunomide] | 2.25 | 2.41 | 2.37 | 1.3 | 2.17
CNCCCC1c2ccccc2C=Cc2ccccc21 [Protriptyline hydrochloride] | 1.15 | 0.784 | 1.82 | 1.74 | 0.952
CC(C)[C@H]1C(=O)N[C@@H](CCCN=C(N)N)C(=O)NCC(=O)N[C@@H](CC(=O)O)C(=O)N[C@H](Cc2ccccc2)C(=O)N1C | 4.91 | 2.03 | 1.25 | 4.74 | 2.44
CC(C)(Cc1ccc2ccccc2c1)NC[C@@H](O)COc1cccc(Cl)c1C#N | 1.35 | 1.64 | 1.06 | 1.77 | 1.45
CC[C@H](C)[C@H](N)C1=N[C@H](C(=O)N[C@@H](CC(C)C)C(=O)N[C@H](CCC(=O)O)C(=O)N[C@H](C(=O)N[C@H]2CCCCNC(=O)[C@H](CC(N)=O)NC(=O)[C@@H](CC(=O)O)NC(=O)[C@H](Cc3cnc[nH]3)NC(=O)[C@@H](Cc3ccccc3)NC(=O)[C@H]([C@@H](C)CC)NC(=O)[C@@H](CCCN)NC2=O)[C@@H](C)CC)CS1 [Bacitracin] | 1.65 | 1.13 | 0.901 | 0.726 | 1.22
CC(CN(C)C)CN1c2ccccc2CCc2ccccc21 (stereo not given) [Trimipramine Maleate] | 1.08 | 1.02 | 1.91 | 1.2 | 1.57
COc1c2occc2cc2ccc(=O)oc12 [Methoxsalen] | 0.745 | 0.658 | 0.948 | 0.988 | 1.08
CC1(C)C[C@@H]1C(=O)N/C(=C\CCCCSC[C@H](N)C(=O)O)C(=O)O [Cilastatin] | 0.899 | 0.574 | 1.49 | 0.578 | 0.796
COc1ccc([C@@H]2Sc3ccccc3N(CCN(C)C)C(=O)[C@@H]2OC(C)=O)cc1 [Diltiazem HCl] | 0.663 | 1.04 | 0.788 | 0.773 | 0.53
COc1cc2ccc(=O)oc2cc1O [Scopoletin] | 1.25 | 0.713 | 0.934 | 0.82 | 1.3
CC[C@H](C)[C@H](N)C1=N[C@H](C(=O)N[C@@H](CC(C)C)C(=O)N[C@H](CCC(=O)[O-])C(=O)N[C@H](C(=O)N[C@H]2CCCCNC(=O)[C@H](CC(N)=O)NC(=O)[C@@H](CC(=O)[O-])NC(=O)[C@H](Cc3cnc[nH]3)NC(=O)[C@@H](Cc3ccccc3)NC(=O)[C@H]([C@@H](C)CC)NC(=O)[C@@H](CCCN)NC2=O)[C@@H](C)CC)CS1.[Zn+2] [Bacitracin Zinc] | 0.919 | 0.811 | 0.932 | 1.77 | 1.44
O=C(Nc1ccc(OC(F)(F)Cl)cc1)c1cnc(N2CC[C@@H](O)C2)c(-c2cc[nH]n2)c1 [Asciminib (ABL001)] | 1.54 | 1.72 | 1.32 | 1.2 | 1.39

SMILES | Euclidean distance [1] | Euclidean distance [2] | Euclidean distance [3] | Euclidean distance [4] | Euclidean distance [5]
Nc1nc(N)nc(-c2cc(Cl)ccc2Cl)n1 [Irsogladine] | 1.09 | 1.05 | 0.809 | 0.613 | 1.41
O=C(NCCN1CCOCC1)c1ccc(Cl)cc1 | 1.01 | 1.34 | 0.812 | 0.538 | 1.07
C[C@@H]1CCC[C@H](C)N1NC(=O)c1ccc(Cl)c(S(N)(=O)=O)c1 [Clopamide] | 1.15 | 1.14 | 0.969 | 0.528 | 1.14
O=C1N=C(O)NC1(c1ccccc1)c1ccccc1 [Phenytoin Sodium] | 0.861 | 0.644 | 0.99 | 0.976 | 0.588
CN[C@@H](C)C(=O)N[C@H](C(=O)N1CCC[C@H]1c1nc(C(=O)c2ccc(F)cc2)cs1)C1CCCCC1 | 1.14 | 1.17 | 1.22 | 1.51 | 2.13
Cc1ccc(C(=O)Nc2ccc(CN3CCN(C)CC3)c(C(F)(F)F)c2)cc1C#Cc1cnc2[nH]ncc2c1 [GZD824 Dimesylate] | 4.23 | 4.68 | 5.04 | 5.49 | 4.87
CS(=O)(=O)c1ccc(Oc2cc(F)cc(C#N)c2)c2c1[C@H](O)C(F)(F)C2 | 1.1 | 1.02 | 1.28 | 0.605 | 1.38
Cc1c(C)c2c(c(C)c1O)CCC(C)(COc1ccc(CC3SC(=O)NC3=O)cc1)O2 (stereo not given) [Troglitazone (CS-045)] | 1.4 | 1.51 | 0.893 | 0.876 | 1.2
COc1ccc(-n2nc(C(N)=O)c3c2C(=O)N(c2ccc(N4CCCCC4=O)cc2)CC3)cc1 [Apixaban] | 2.4 | 2.33 | 3.79 | 1.17 | 2.13
COc1c(O)cc2c(c1O)[C@@H]1O[C@H](CO)[C@@H](O)[C@H](O)[C@H]1OC2=O [Bergenin] | 1.22 | 0.742 | 0.906 | 0.765 | 2.16
CC1(C)[C@H](C(=O)O)N2C(=O)C[C@H]2S1(=O)=O [Sulbactam sodium] | 0.743 | 0.526 | 0.933 | 0.675 | 0.666
NC(=O)c1ncn([C@@H]2O[C@H](CO)[C@@H](O)[C@H]2O)c1O [Mizoribine] | 1.26 | 0.927 | 0.917 | 0.657 | 0.855
Nc1ccc2cc3ccc(N)cc3nc2c1 [Proflavine Hemisulfate] | 4.95 | 4.91 | 5.65 | 5.57 | 5.46
C[C@@H]1C[C@H]2[C@@H]3CCC4=CC(=O)C=C[C@]4(C)[C@@]3(Cl)[C@@H](O)C[C@]2(C)[C@@]1(OC(=O)c1ccco1)C(=O)CCl [Mometasone furoate] | 2.05 | 1.97 | 1.79 | 0.88 | 2.18
CC(C)(C)[C@@H]1NC(=O)O[C@@H]2CCC[C@H]2OC/C=C/C(F)(F)c2nc3ccccc3nc2O[C@@H]2C[C@@H](C(=O)N[C@]3(C(=O)NS(=O)(=O)C4(C)CC4)C[C@H]3C(F)F)N(C2)C1=O [Glecaprevir] | 1.01 | 1.22 | 0.806 | 0.687 | 0.812
CCCNC(C)C(=O)Nc1c(C)csc1C(=O)OC (stereo not given) [Articaine HCl] | 1.24 | 0.941 | 0.813 | 0.87 | 1.06
Nc1nc(N)c2nc(-c3ccccc3)c(N)nc2n1 [Triamterene] | 1.01 | 2.17 | 1.13 | 1.45 | 1.29
CCc1cc2c(cc1N1CCC(N3CCOCC3)CC1)C(C)(C)c1[nH]c3cc(C#N)ccc3c1C2=O [Alectinib hydrochloride] | 1.42 | 2.36 | 1.91 | 0.611 | 1.42
COc1cc(N)cn[n+]1-c1ccccc1 [Amezinium (methylsulfate)] | 1.39 | 0.864 | 0.801 | 0.523 | 1.16
Nc1nc2cc(-c3ccc4ncc(C(=O)N5CCOCC5)n4c3)ccc2o1 [Serabelisib (INK-1117.MLN-1117.TAK-117)] | 1.02 | 1.76 | 2.6 | 1.39 | 1.61
Clc1ccc(COC(Cn2ccnc2)c2ccc(Cl)cc2Cl)c(Cl)c1 (stereo not given) [Miconazole Nitrate] | 1.25 | 1.35 | 0.864 | 0.872 | 0.979

From the supplement of paper PMC10127200
